Assay results taken from PubChem BioAssay (NCATS).
Inconclusive results are not listed. Unless noted, the call rests on the fitted dose curve; in most records, active means well fitted curve in either direction with a large enough effect (not every such curve was filed as active); inconclusive means small, poorly fitted or top-dose-only effect, or another doubt; inactive means flat fitted curve, though single readings scatter.

Columns and labels:
[1] = NFAT Signaling Pathway (AID 444); details: Jurkat NFAT-bla M1, carbachol, beta-lactamase ratio, 5 h; at 17.2 µM (top of the series) unless noted;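 further: carbachol stimulus at about its EC50 of 1 µM final; on the % scale 0 is the no-effect control and ±100 the full control effect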
How it was run: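 Read-out: CCF4 FRET ratio (460 nm/530 nm) after 1 h RT dye loading, used for %activity and AC50 from titration series. Cells: Jurkat NFAT-β-lactamase/M1 line, treated with compound plus 1 uM carbachol for 5 h, 37 °C.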

[2] = Stat Signaling Pathway (AID 446); details: ME-180 (cervical carcinoma) SIE beta-lactamase reporter, IL-6 stimulated, 5 h; at 17.2 µM (top of the series) unless noted;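 further: ME-180 cervical cancer cells given 40 pM IL-6 alongside compound; SIE-controlled beta-lactamase reporter measured as 460/530 nm FRET emission ratio; on the % scale 0 is the no-effect control and ±100 the full control effect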
How it was run: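 IL-6/STAT signaling read in ME-180 cells via an SIE beta-lactamase reporter. Stimulus was 40 pM IL-6 (its AC50) for 5 hrs, so both activation and inhibition register.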

[3] = target: Glucocorticoid receptor (Homo sapiens) (UniProt P04150); assay: GR-GFP Redistribution (AID 450;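 active means compounds whose dose series gives a full or clear partial fitted curve of increased nuclear translocation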; further: potency means the concentration at half of the fitted maximal effect)
Sequence of Glucocorticoid receptor (Homo sapiens) (P04150 whole entry, looked up): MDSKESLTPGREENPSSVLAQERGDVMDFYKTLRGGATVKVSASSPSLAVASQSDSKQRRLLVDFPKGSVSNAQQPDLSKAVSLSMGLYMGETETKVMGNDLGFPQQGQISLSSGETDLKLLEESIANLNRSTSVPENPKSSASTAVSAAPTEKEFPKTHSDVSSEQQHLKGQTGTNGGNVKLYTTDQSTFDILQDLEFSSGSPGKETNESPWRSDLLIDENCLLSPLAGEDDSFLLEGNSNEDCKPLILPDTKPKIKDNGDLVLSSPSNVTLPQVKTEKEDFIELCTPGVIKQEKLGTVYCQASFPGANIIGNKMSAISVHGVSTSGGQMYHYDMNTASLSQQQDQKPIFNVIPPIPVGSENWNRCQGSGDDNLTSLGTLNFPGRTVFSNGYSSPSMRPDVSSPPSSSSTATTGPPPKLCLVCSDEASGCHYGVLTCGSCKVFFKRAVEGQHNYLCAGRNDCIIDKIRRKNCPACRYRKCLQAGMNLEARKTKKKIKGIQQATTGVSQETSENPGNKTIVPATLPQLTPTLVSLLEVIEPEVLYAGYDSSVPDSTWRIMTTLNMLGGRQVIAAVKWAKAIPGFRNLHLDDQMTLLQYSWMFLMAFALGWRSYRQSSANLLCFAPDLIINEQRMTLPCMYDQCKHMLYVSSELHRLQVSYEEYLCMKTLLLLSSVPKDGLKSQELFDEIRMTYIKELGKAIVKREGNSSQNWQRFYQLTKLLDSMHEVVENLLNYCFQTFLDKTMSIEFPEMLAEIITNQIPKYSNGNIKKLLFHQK

CCC1(C)Cc2ccccc2-c2nc(NCCO)n(-c3ccccc3)c(=O)c21 (configuration not stated)
inactive: activity change, negative = inhibition [1] 6.29% | activity, negative = inhibition [2] -2.14% | Potency [3] > 20.6 µM

COc1ccc(CC(=O)Nc2cccc(-c3nnc(-c4ccco4)o3)c2)cc1
inactive: activity change, negative = inhibition [1] 29.9% | activity, negative = inhibition [2] -27.7% | Potency [3] > 20.6 µM

CCCCC(=O)c1c(C)cc(C)[nH]c1=O
inactive: activity change, negative = inhibition [1] 4.24% | activity, negative = inhibition [2] 1.99% | Potency [3] > 20.6 µM

COC(=O)c1ccccc1NC(=O)CSc1nnc(-c2ccncc2)o1
inactive: activity change, negative = inhibition [1] 4.54% | activity, negative = inhibition [2] 0.0286% | Potency [3] > 20.6 µM
